Bioassay records as filed in PubChem BioAssay.
This is a sample that favours compounds with a hit; in the whole collection about 19% have one here.
HT1080NT lethal: kills 2HG-producing HT-1080-NT fibrosarcoma cells; HT-1080-NT fibrosarcoma viability, CellTiter-Glo ATP luminescence, 48 h; Potency, µM (top dose mostly 46.1 µM), inactives show top-dose activity, negative = less viability, actives largely listed as cytotoxic; actives 1.6% (n = 360,000); AID 686970;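 also: NT is the 2HG producing partner of a matched IDH1 knockdown line; 0% = DMSO-treated cells and -100% = media-only wells without cells; nearly all actives have a fitted effect of over 55% in size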
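A 48-hour cytotoxicity screen used HT-1080-NT cells plated 2 hours before compound delivery. ATP-based CellTiter-Glo luminescence measured viability, normalized to DMSO and no-cell controls.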
KB-V1 MDR tox: KB-V1 MDR subline cytotoxicity | KB-V1 MDR cells viability, CellTiter-Glo, 72 h | actives 3.4% (n = 400,000) | Potency, µM (series often up to 46.1 µM), hits mostly cytotoxic; also: nearly all actives have a fitted effect of over 60% in size
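Cytotoxicity toward P-gp-expressing KB-V1 cells was determined as loss of CellTiter-Glo luminescence after 72 h at 37 degrees C. Compounds were tested in quantitative HTS format across a concentration range, with curves fitted to normalized data.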
DT40 TDP1 CPT: growth inhibition of DT40 Tdp1-/-;hTDP1 cells with camptothecin (screen for TDP1 inhibitors). chicken DT40 Tdp1-/-;hTDP1 cells + 20 nM CPT, ATP luminescence, 48 h. AID 686979. Potency, µM (highest dose often 46.2 µM), inactives show top-dose activity change, negative = growth inhibition, most hits filed as inhibitors. actives 12% (n = 420,000); also: nearly all actives have a fitted effect of over 55% in size
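Chicken DT40 Tdp1-/- cells complemented with human TDP1, 400 cells/well, exposed to compounds plus 20 nM camptothecin for at least 48 h at 37 C; viability read as ATP content by CellTiter-Glo luminescence.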
HT1080 IDH1KD tx: toxicity to HT-1080 IDH1 knockdown cells (counter line); HT-1080 IDH1 knockdown viability, ATP luminescence, 48 h; Potency, µM (top dose mostly 46.1 µM), for the others: at the highest dose activity, negative = toxicity, usual class: cytotoxic; actives 2% (n = 360,000);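 also: 0% = DMSO wells and -100% = cell-free medium wells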
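HT-1080-IDH1KD cells (IDH1 knocked down), 750/well in RPMI with 5% FBS, treated with compound 48 h at 37 degrees C. Viability by CellTiter-Glo luminescence, normalised to DMSO and no-cell wells; concentration-response curves classed.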
KB-3-1 cytotox: kills parental KB-3-1 adenocarcinoma cells | actives 1.4% (n = 400,000) | AID 1347075 | KB-3-1 viability, CellTiter-Glo ATP luminescence, 72 h | Potency, µM (doses to about 46.1 µM), usual class: cytotoxic; also: nearly all actives have a fitted effect of over 60% in size
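KB-3-1 parental drug-naive adenocarcinoma cells in DMEM/10% FBS, incubated 72 h at 37 C with pin-transferred compounds across a concentration series. Viability by CellTiter-Glo luminescence; concentration-response curves fitted after normalization.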
TDP1 cell noCPT: qHTS for Inhibitors of human tyrosyl-DNA phosphodiesterase 1 (TDP1): qHTS in cells in absence of CPT; Potency, µM (titrated, usually from 46.2 µM), without a hit: at the top dose activity change, negative = growth inhibition, hits mostly inhibitors; actives 15% (n = 420,000); DT40 Tdp1-/- hTDP1 cells, no CPT, ATP luminescence, 48 h; AID 686978, 2013; also: nearly all actives have a fitted effect of over 55% in size
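Compound effects on proliferation are scored in DT40 Tdp1-/-;hTDP1 cells in the absence of CPT. ATP levels (CellTiter-Glo luminescence) are recorded after a ≥48 hr, 37 °C incubation.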
* hit, by the source's call; i = inactive; u = inconclusive; x = no result shown; ! = not confirmed by another sample; [ ] = another dose, or the depositor's remark. Calls follow the shape of the dose curve; as a rule, active = well fitted curve in the direction sought with a large enough effect; inconclusive = small, poorly fitted or top-dose-only effect, or another doubt; inactive = no such curve, though single readings can be large; an effect the other way counts as inactive or inconclusive. Unless noted, % is scaled to controls: 0 for no effect and ±100 for the full control effect; potency is read from the fitted curve at half-maximal effect.

SMILES	HT1080NT lethal	KB-V1 MDR tox	DT40 TDP1 CPT	HT1080 IDH1KD tx	KB-3-1 cytotox	TDP1 cell noCPT
Cc1ccccc1-c1nc(CN2CCC(C(=O)NCCCN3CCOCC3)CC2)c(C)o1	10µM*	i	-28%	-19%	i	-6%
Cc1nc(C)c(-c2nnc(-c3ccccc3Cl)o2)cc1C(=O)NN	23%	u	-6%	3%	i	17%
O=C(Cn1c(=O)oc2cc(S(=O)(=O)N3CCCC3)ccc21)N1CCN(c2ccccc2)CC1	-4%	i	u	-8%	i	u
COc1ccc(-c2[nH]c(-c3cc(OC)c4c(c3)OCO4)nc2-c2ccccc2)cc1	u	i	u	u	i	u
Cc1ccc(NC(=O)N2CCN(C(=O)c3ccco3)CC2)cc1Cl	0%	u	-20%	0%	i	u
O=C(Nc1ccc(CN2CCOCC2)cc1)c1ccccc1F	-4%	i	-4%	3%	i	6%
CC(C)(C)[C@]1(O)CCN2C[C@H]3c4ccccc4CCc4cccc(c43)[C@@H]2C1	u	i	8.2µM*!	-29%	i	12µM*
Cc1ccc(-c2nnn(CC(=O)N(c3ccc(F)cc3)C(C(=O)NC(C)(C)C)c3ccco3)n2)o1 (configuration not stated)	-16%	i	-3%	-14%	u	u
Cc1cc(C(=O)COC(=O)c2ccc(O)cc2O)c(C)n1C(C)C	-15%	i	18µM*	-19%	i	13µM*
COc1ccc(Cl)cc1NC(=O)CN(C)C(=O)c1cc2c(s1)CCCC2	-8%	13µM*	u	-20%	u	u
Cc1ccc2nc(-c3ccccc3)cn2c1	12µM*	10µM*	u	12µM*	12µM*	18µM*
Cc1nc(N/N=C/c2ccc(Br)cc2)cc(N2CCOCC2)n1	0%	i	7.3µM*	-15%	i	u
O=C1NC[C@@H](CCCCN2CCN(Cc3ccccc3)C(=O)C2=O)N(Cc2ccccc2)C1=O	23%	i	-1%	14%	i	-9%
N/N=C(\Cc1cscn1)c1ccc(O)cc1O	-4%	u	-8%	-15%	i	u
Cc1ccc(-n2cnc3c(=O)[nH]cnc32)cc1	0%	9.2µM*	-6%	11%	u	9%
CNc1oc(-c2ccccc2Cl)nc1P(=O)(c1ccccc1)c1ccccc1	u	i	u	u	i	15µM*
CC(=O)NCc1nc2ccccc2n1Cc1ccccc1C	2%	i	-18%	-1%	i	5%
COc1ccc(CCNC(=O)CSc2nc3ccsc3c(=O)n2Cc2ccccn2)cc1OC	-2%	i	-1%	9%	i	-3%
CCn1c(=O)c2sccc2n2c(CCCC(=O)N3CCN(c4ccccn4)CC3)nnc12	9%	i	u	8%	i	u
CCc1ccc(NC(=O)CC2C(=O)N(c3cccc(OC)c3)C(=O)N2C2CCCC2)cc1 (configuration not stated)	x	x	16µM*	x	x	u
Nc1ncnc2c1ncn2C1OC(COP(=O)(O)O)C(O)C1O (configuration not stated)	7.3µM*	i	u	u	i	u
Cc1ccc(N2CCN(C(=O)c3c4c(nc5ccccc35)C(=O)N(C3CCCCC3)C4)CC2)c(C)c1	x	i	9.2µM*	x	i	10µM*
COc1cc(/C=N/Nc2nc(C)nc3c2cnn3-c2ccccc2)ccc1O	u	8.2µM*	2.9µM*	u	u	2.9µM*
CCc1ccc(Sc2cc(C(=O)NCCCN3CCCC(C)C3)c3ccccc3n2)cc1 (configuration not stated)	x	i	u	x	i	u
